Source: PubChem BioAssay (National Center for Advancing Translational Sciences (NCATS))
Compounds with a hit are over-represented: about 9.3% of the library has one in this group of screens.
ELG1 repair inh = qHTS screen for small molecules that inhibit ELG1-dependent DNA repair in human embryonic kidney (HEK293T) cells expressing luciferase-tagged ELG1; HEK293T ELG1-luciferase reporter, luminescence, 16 h; DNA damage induced by 5-fluorouridine; Potency, µM (highest dose often 46.1 µM), actives largely listed as inhibitors; 330,000 tested, 2.3% active; note: nearly all actives have a fitted effect of over 55% in size
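5-Fluorouridine DNA damage + compound/DMSO, 2,000 cells/well, 16 h, 37 °C/5% CO2. ONE-Glo, 30 min RT, luminescence. Readout = decrease in reporter signal.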
FLuc counter = qHTS profiling assay for firefly luciferase inhibitor/activator using purifed enzyme and Km concentrations of substrates (counterscreen for miR-21 project); purified FLuc, Km substrates, luminescence inhibition; Potency, µM (series often up to 57.5 µM), most hits filed as inhibitors; 360,000 tested, 6.9% active; note: nearly all actives have a fitted effect of over 55% in size
Target sequence (P08659 whole entry, looked up): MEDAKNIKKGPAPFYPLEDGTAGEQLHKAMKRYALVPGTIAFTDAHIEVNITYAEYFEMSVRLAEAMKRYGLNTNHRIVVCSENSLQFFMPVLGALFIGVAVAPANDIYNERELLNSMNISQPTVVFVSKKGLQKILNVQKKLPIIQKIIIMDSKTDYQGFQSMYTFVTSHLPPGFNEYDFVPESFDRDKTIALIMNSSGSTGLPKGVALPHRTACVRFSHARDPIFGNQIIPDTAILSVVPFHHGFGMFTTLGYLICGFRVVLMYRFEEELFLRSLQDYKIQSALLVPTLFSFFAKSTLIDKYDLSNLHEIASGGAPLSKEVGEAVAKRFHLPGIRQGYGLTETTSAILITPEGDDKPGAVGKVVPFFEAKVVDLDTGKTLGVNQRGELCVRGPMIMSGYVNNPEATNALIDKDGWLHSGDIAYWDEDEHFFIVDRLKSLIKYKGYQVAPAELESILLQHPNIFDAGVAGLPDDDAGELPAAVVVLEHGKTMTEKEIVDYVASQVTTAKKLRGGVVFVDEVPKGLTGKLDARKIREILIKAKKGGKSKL
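Purified P. pyralis luciferase, 10 nM final, with Km-level 10 uM D-luciferin and 10 uM ATP in 50 mM Tris acetate pH 7.5, 10 mM Mg acetate, 0.01% Tween-20, 0.05% BSA; 6-point qHTS titration about 60 µM downward; luminescence read.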
NPC1 promoter act = qHTS Assay for NPC1 Promoter Activators; Huh7 NPC1 promoter luciferase reporter, 24 h; Potency, µM (series often up to 9.22 µM), actives largely listed as activators; 320,000 tested, 2.4% active; AID 485313, 2010; note: nearly all actives have a fitted effect of over 60% in size
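Luciferase expression driven by the NPC1 promoter was measured in stably transfected Huh7 cells after a 24 h compound incubation, using a luciferase reagent and a luminescence read.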
Rab9 promoter act = qHTS Assay for Rab9 Promoter Activators; Huh7 Rab9 promoter-luciferase reporter, luminescence, 24 h; Potency, µM (highest dose often 9.22 µM), most hits filed as activators; 320,000 tested, 2.8% active; note: nearly all actives have a fitted effect of over 60% in size
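Using Huh7 cells stably transfected with Rab9 promoter–luciferase, compounds were incubated 24 h at 37 °C, 5% CO2; luciferase luminescence was read 10 min after reagent addition.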
SMN2 splice enh = qHTS Assay for Enhancers of SMN2 Splice Variant Expression. 210,000 tested, 2.8% active. HEK293 SMN2-luciferase splicing reporter, luminescence, 30-36 h. Potency, µM (top dose mostly 46.1 µM), actives largely listed as activators. AID 1458, 2008; note: nearly all actives have a fitted effect of over 55% in size
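HEK293 cells carry an SMN2 minigene-luciferase reporter in which exon 7 inclusion puts luciferase in frame. Cells were seeded at 2000 cells/well, attached for 10-12 hours, then exposed to compounds for 30-36 hours at 37C before ONE-Glo luminescence.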
ELG1 genotoxic = qHTS screen for small molecules that induce genotoxicity in human embryonic kidney (HEK293T) cells expressing luciferase-tagged ELG1. HEK293T ELG1-luciferase reporter, luminescence, 16 h. Potency, µM (series often up to 46 µM), most hits filed as activators. 330,000 tested, 1.3% active. AID 504466, 2011; note: nearly all actives have a fitted effect of over 60% in size
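Step 1: seed 2,000 HEK293T ELG1-luciferase cells per well. Step 2: add compound or DMSO, incubate 16 hr at 37 °C. Step 3: ONE-Glo, 30 min at room temperature, read luminescence.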
Hits are given with their value; [ ] = dose if it differs, or a comment. Calls come from the whole dose curve; as a rule, active = well fitted curve in the direction sought with a large enough effect; inconclusive = small, poorly fitted or top-dose-only effect, or another doubt; inactive = no such curve, though single readings can be large; an effect the other way counts as inactive or inconclusive.

Screening O=C(NNC(=S)Nc1cccc(Cl)c1)c1ccccc1 returned ELG1 repair inh inconclusive, FLuc counter inconclusive, NPC1 promoter act inconclusive, Rab9 promoter act inactive and ELG1 genotoxic inactive.
`COc1cccc(CNC(=O)Cn2nc(C)c3c(C)n(-c4ccc(C)cc4)nc3c2=O)c1OC` gave ELG1 repair inh inactive, FLuc counter inactive, NPC1 promoter act inactive, Rab9 promoter act inactive and ELG1 genotoxic inactive.
Clc1ccc(-c2noc(CCCc3ccccc3)n2)cc1 was read as ELG1 repair inh inactive, FLuc counter 27µM, NPC1 promoter act inactive, Rab9 promoter act inactive, SMN2 splice enh inactive and ELG1 genotoxic inconclusive.
`COc1cc(C(=O)NC(=S)N(CCc2ccccc2)CCc2ccccc2)cc(OC)c1OC` gave ELG1 repair inh 18µM, FLuc counter inactive, NPC1 promoter act inactive, Rab9 promoter act inactive, SMN2 splice enh inactive and ELG1 genotoxic inactive.
`O=C(NC1CCCCC1)c1cc2cc(Br)ccc2o1` gave ELG1 repair inh inconclusive, FLuc counter 4.78µM, NPC1 promoter act 3.16µM, Rab9 promoter act inconclusive and ELG1 genotoxic inconclusive.
`Cc1cccc(NS(=O)(=O)c2cccc(C(=O)N3CCN(c4ccccn4)CC3)c2)c1` gave ELG1 repair inh inconclusive, FLuc counter inactive, NPC1 promoter act inactive, Rab9 promoter act inactive and ELG1 genotoxic inactive.
`Cc1ccc(C)c(NC(=O)CSc2ccc3nc(-c4ccccc4)cn3n2)c1` gave FLuc counter inactive.
For COc1ccc(NC(=S)N/C(=N/CS(=O)(=O)c2ccccc2)c2ccccc2)cc1 the results were ELG1 repair inh inconclusive, FLuc counter 2.69µM, NPC1 promoter act 2.82µM, Rab9 promoter act inconclusive, SMN2 splice enh inactive and ELG1 genotoxic inconclusive.
Screening COc1ccc(Cl)cc1NC(=O)CN(C)CC(=O)Nc1ccc(S(N)(=O)=O)cc1 returned ELG1 repair inh inactive, FLuc counter inactive, NPC1 promoter act inactive, Rab9 promoter act inactive and ELG1 genotoxic inactive.
CCOc1ccccc1NC1=NCC(=O)N1Cc1ccc(F)cc1 was read as ELG1 repair inh inactive, FLuc counter inactive, NPC1 promoter act inactive, Rab9 promoter act inactive, SMN2 splice enh inactive and ELG1 genotoxic inactive.
Fc1ccccc1/C=N/Nc1nc(-c2ccccn2)nc2ccccc12 was read as ELG1 repair inh inconclusive, FLuc counter 9.5µM, NPC1 promoter act inactive, Rab9 promoter act inactive and ELG1 genotoxic inactive.
`COc1cccc(NC(=O)c2cc(-c3ccccn3)nc3ccccc23)c1` gave ELG1 repair inh inconclusive, FLuc counter inactive, NPC1 promoter act inactive, Rab9 promoter act inactive and ELG1 genotoxic inactive.
Screening Cc1nc2sc(C(c3cccs3)N3CCN(Cc4ccccc4)CC3)c(O)n2n1 (stereo unspecified) returned ELG1 repair inh inactive, FLuc counter inactive, NPC1 promoter act inactive, Rab9 promoter act inactive and ELG1 genotoxic inactive.
For Nc1ccccc1C(=O)NNC(=O)C(=O)/C=C(\O)c1ccccc1 the results were ELG1 repair inh inconclusive, FLuc counter 13µM, NPC1 promoter act inactive, Rab9 promoter act inactive and ELG1 genotoxic inactive.
Screening CCOc1ccccc1NC(=O)c1ccc(OCC(=O)N2CCOCC2)c(OC)c1 returned ELG1 repair inh inactive and ELG1 genotoxic inactive.
COc1ccc(O)c(/C=N/NC(=O)c2ccc(OCc3cccc(Br)c3)cc2)c1 was read as ELG1 repair inh 3.7µM, FLuc counter inactive, NPC1 promoter act inactive, Rab9 promoter act inactive, SMN2 splice enh inactive and ELG1 genotoxic inactive.
For O=C1C(Cl)=C(NCCN2CCOCC2)C(=O)c2ccccc21 the results were ELG1 repair inh inconclusive, FLuc counter inactive, NPC1 promoter act inactive, Rab9 promoter act inactive and ELG1 genotoxic inactive.
`CCOc1ccc2cc(S(=O)(=O)N3CCOCC3)ccc2c1` gave ELG1 repair inh inactive, FLuc counter inactive, NPC1 promoter act inactive, Rab9 promoter act inactive, SMN2 splice enh inactive and ELG1 genotoxic inactive.
For CN(C)c1ccc(NC(=S)c2ccccn2)cc1 the results were ELG1 repair inh inconclusive, FLuc counter 0.085µM, NPC1 promoter act inconclusive, Rab9 promoter act 0.32µM, SMN2 splice enh 0.5µM and ELG1 genotoxic inconclusive.
`CC(C)(C)C1CCc2c(C(=O)NNC(=O)CCC(=O)O)csc2C1` (stereo unspecified) gave ELG1 repair inh inactive, FLuc counter 27µM, NPC1 promoter act inactive, Rab9 promoter act inactive, SMN2 splice enh inactive and ELG1 genotoxic inactive.
For CCN(CC)CCCNC(=O)c1c(O)c2c([nH]c1=O)CCCC2 the results were ELG1 repair inh inactive, FLuc counter inactive, NPC1 promoter act inactive, Rab9 promoter act inactive, SMN2 splice enh inactive and ELG1 genotoxic inactive.
For CC(C)=CC(=O)Nc1nnc(-c2ccccc2)s1 the results were ELG1 repair inh inconclusive, FLuc counter inconclusive, NPC1 promoter act 2.2µM, Rab9 promoter act 1.4µM, SMN2 splice enh 11µM and ELG1 genotoxic 2.9µM.
For CC(=O)c1c(CC(=O)O)[nH]n(-c2nc3ccccc3s2)c1=O the results were ELG1 repair inh inconclusive, FLuc counter 12µM, NPC1 promoter act inactive, Rab9 promoter act inconclusive, SMN2 splice enh inactive and ELG1 genotoxic inactive.
Screening CCn1cc(CNC(=O)c2ccc3nc(Cc4ccccc4F)oc3c2)cn1 returned ELG1 repair inh inactive, FLuc counter inconclusive, NPC1 promoter act inactive, Rab9 promoter act inactive and ELG1 genotoxic inactive.
For Cc1cc(C)n(-c2nc(NC(C)C)nc(NC(C)C)n2)n1 the results were ELG1 repair inh 2.9µM, FLuc counter inactive, NPC1 promoter act inactive, Rab9 promoter act inactive, SMN2 splice enh inactive and ELG1 genotoxic inactive.
`CCOC(=O)c1sc(N/N=C/c2cccc(C)c2)nc1C` gave ELG1 repair inh inconclusive, FLuc counter 8.49µM, NPC1 promoter act inconclusive, Rab9 promoter act inconclusive, SMN2 splice enh inactive and ELG1 genotoxic inactive.
`COc1cc(C(=O)NCC(=O)N/N=C(C)\C=C\c2ccccc2)cc(OC)c1OC` gave ELG1 repair inh inactive, FLuc counter inactive, NPC1 promoter act inactive, Rab9 promoter act inactive, SMN2 splice enh inactive and ELG1 genotoxic inactive.
`Clc1ccccc1-c1nc(N/N=C/c2cccnc2)c2ccccc2n1` gave ELG1 repair inh inconclusive, FLuc counter inactive, NPC1 promoter act inactive, Rab9 promoter act inactive, SMN2 splice enh inactive and ELG1 genotoxic inactive.
For CCSc1nnc(NC(=O)CSc2nc3c(cc2C#N)CCCC3)s1 the results were ELG1 repair inh inconclusive, FLuc counter 12µM, NPC1 promoter act 1.8µM, Rab9 promoter act 3.2µM, SMN2 splice enh 7.9µM and ELG1 genotoxic inactive.
For CC(=O)N(C)c1ccc(NC(=S)Nc2ccccc2)cc1 the results were ELG1 repair inh inconclusive, FLuc counter inactive, NPC1 promoter act inactive, Rab9 promoter act inactive, SMN2 splice enh inactive and ELG1 genotoxic inactive.
